# Assay results published in the supplement of paper PMC3334620.
# The full ranking holds about 33,000 sequences; the median of “E-score (-0.5 to 0.5)” is about -0.053, and the highest 2% start at about 0.37. This is one part of a sample in which the highest values are shown more often than they occur.
# Molecular target: Hap1 (UniProt P0CE41)
# Test: PBM E-score (8-mer binding enrichment) (E-score (-0.5 to 0.5)); higher = stronger / more preferred TF binding
# Conditions: protein concentration: 200 nM; construct: GST-DNA-binding domain
# Description: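 Universal 'all 10-mer' protein binding microarrays (Agilent AMADID 015681) probed with GST-tagged S. cerevisiae TFs (full-length or DBD) made by in vitro transcription/translation (PURExpress), about 100-200 nM. Bound TF was detected with fluorescent anti-GST. Each ungapped 8-mer (which stands for itself and its reverse complement) is scored by the PBM enrichment score (E-score), a modified Wilcoxon-Mann-Whitney statistic from -0.5 to +0.5, computed with the Universal PBM Analysis Suite. Scale: above 0.35 generally sequence-specific binding.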
# UniProt P0CE41, sequence (P0CE41 whole entry): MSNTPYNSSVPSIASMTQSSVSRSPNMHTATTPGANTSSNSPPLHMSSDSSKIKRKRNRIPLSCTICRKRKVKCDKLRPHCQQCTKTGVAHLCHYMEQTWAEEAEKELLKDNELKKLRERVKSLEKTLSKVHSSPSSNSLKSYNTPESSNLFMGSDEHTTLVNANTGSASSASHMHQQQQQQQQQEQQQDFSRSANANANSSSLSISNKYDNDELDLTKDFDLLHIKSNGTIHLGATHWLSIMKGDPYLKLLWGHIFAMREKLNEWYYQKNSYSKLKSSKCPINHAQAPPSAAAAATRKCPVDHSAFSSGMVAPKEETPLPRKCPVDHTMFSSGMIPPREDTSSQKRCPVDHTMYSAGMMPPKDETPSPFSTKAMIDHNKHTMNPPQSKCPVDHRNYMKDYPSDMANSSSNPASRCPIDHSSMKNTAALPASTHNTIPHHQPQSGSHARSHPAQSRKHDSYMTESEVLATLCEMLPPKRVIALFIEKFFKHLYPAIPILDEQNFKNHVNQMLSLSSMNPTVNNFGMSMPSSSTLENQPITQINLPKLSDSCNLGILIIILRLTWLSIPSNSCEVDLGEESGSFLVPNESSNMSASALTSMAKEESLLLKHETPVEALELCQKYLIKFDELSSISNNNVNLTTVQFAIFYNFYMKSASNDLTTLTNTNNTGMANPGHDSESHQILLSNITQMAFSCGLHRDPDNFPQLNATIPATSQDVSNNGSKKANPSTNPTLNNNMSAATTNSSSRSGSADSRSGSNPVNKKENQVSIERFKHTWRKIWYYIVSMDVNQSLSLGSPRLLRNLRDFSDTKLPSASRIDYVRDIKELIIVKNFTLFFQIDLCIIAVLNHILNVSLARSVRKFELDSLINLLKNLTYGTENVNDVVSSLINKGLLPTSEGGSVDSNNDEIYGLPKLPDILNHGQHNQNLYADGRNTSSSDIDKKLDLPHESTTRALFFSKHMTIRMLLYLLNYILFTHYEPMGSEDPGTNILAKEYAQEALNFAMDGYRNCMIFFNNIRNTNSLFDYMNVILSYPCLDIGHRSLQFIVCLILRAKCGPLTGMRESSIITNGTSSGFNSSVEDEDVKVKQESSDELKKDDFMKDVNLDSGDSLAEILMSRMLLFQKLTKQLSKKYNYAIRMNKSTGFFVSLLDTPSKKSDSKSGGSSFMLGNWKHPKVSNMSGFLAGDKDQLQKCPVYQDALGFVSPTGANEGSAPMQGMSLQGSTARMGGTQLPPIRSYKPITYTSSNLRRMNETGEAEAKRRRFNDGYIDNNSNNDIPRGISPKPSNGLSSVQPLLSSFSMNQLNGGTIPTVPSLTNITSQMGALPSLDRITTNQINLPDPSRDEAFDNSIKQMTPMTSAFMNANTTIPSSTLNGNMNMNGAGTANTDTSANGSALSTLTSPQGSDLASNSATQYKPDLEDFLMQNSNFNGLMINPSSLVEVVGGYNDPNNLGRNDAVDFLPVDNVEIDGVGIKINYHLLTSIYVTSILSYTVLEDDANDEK
row,Sequence,PBM E-score
1,GCTCCGTA,0.297
2,CTCCTCAC,-0.186
3,ATGCCTAA,-0.21
4,CCCGGCAA,0.401
5,GTTTCGTA,0.11
6,GCCAGTTA,-0.14
7,ACCCGAAA,0.31
8,CCACCTTA,-0.00422
9,AAGTTATT,0.0401
10,CCGAGAGC,0.396
11,AAGTCCTA,0.0348
12,ACCACACT,-0.0326
13,GGGCTTTA,0.132
14,ATCAACAC,-0.154
15,TCACGGAA,0.329
16,CAGGAAAA,-0.0124
17,AATTTCCG,0.437
18,GTGCTGCA,0.0816
19,CGGTTTTA,0.433
20,CGGCTTAA,0.391
21,AACAAGGG,-0.0715
22,CGGCTGTC,0.175
23,AGGCGGAG,0.175
24,GGGTTTAA,0.387
25,ATCGGCCG,0.443

row,Sequence,PBM E-score
1,AATATCCG,0.414
2,ATGTCCCG,0.234
3,AATATCGC,0.314
4,CTTCGAAA,-0.279
5,AAGCCGGA,0.413
6,CGGTTTAA,0.168
7,ACATGGAC,-0.143
8,ACCCGGAA,0.346
9,ATTTCACA,-0.131
10,CCGGAGAC,0.373
11,CACCACCC,0.106
12,ATTATCGA,-0.0673
13,AGGTTGTA,-0.112
14,AGCCGGAG,0.404
15,TAGGCTAA,-0.138
16,CCCGGACC,0.361
17,AACCTCGC,-0.0117
18,CCCAACAG,-0.328
19,GCCGGTAC,0.293
20,CCCGAGGA,0.192
21,GGGGTATA,0.103
22,GCCCGAAA,0.342
23,ACGCCCGG,0.377
24,AAAACTAG,-0.116
25,GCGGAGAA,0.349

row,Sequence,PBM E-score
1,CGCTCGTA,0.0559
2,ATTTAATC,0.153
3,TGGGATAA,-0.0448
4,AAACAGCC,-0.0624
5,ATGCGGAA,0.24
6,CCGATACC,0.377
7,CGCATCCA,-0.0122
8,CATGTCCA,-0.0578
9,GTCCGGCA,0.35
10,AGGCCGAG,0.303
11,ACGGGCGA,0.333
12,AAGCCGAT,0.399
13,AGGGCCTA,0.0252
14,TCCGGCGA,0.362
15,AATCCCAT,-0.107
16,TCACCGCA,0.0366
17,AATCCGAC,0.363
18,ACTGGACA,-0.00994
19,GGCCGGAC,0.398
20,GTCCCGAC,0.243
21,CGTTTGAA,-0.061
22,ACGGATGA,0.228
23,ACAATGAA,-0.165
24,CTCGGACC,0.375
25,CCCCACTC,-0.186

row,Sequence,PBM E-score
1,GGCCCGAA,0.384
2,ATGGCAGA,0.089
3,ATGCACAT,-0.225
4,CATATCGG,0.404
5,GACCGGGA,0.329
6,GCGGACGC,0.0721
7,TATTCGGA,0.37
8,AGTCCGTC,0.325
9,CGGTCAAA,0.269
10,CCGAAAAC,0.379
11,ATATCGGC,0.455
12,TCCCCGGA,0.377
13,AAGTGCGA,0.00701
14,ACCGGACT,0.408
15,ACGATTGG,-0.123
16,ACGCCTAC,-0.0649
17,AACTATGG,-0.0562
18,ACTCGGAC,0.385
19,CGGTTAAC,0.203
20,GCCGGTGA,0.274
21,GAGAGATA,0.0119
22,ATCTCCAG,0.0473
23,CGCAGGAG,-0.0823
24,CGACCGAC,0.301
25,GGGCCCGA,0.317

row,Sequence,PBM E-score
1,CGCGGCAG,0.1
2,ACACCTGA,-0.135
3,CTGCGAGA,-0.215
4,CCAGCGAA,-0.0597
5,TCCCGGAA,0.397
6,GATATCGC,0.304
7,AAATACGA,-0.0883
8,ATCGGGCC,0.324
9,GGACCTAA,0.371
10,AGGGCTAA,-0.2
11,CTACCGGC,0.29
12,CGAGGCAC,0.0885
13,ACGCTCGG,0.375
14,GCCCGGCC,0.329
15,GATTCTAC,-0.0077
16,GGAAGACC,0.0832
17,GGGATATA,0.21
18,AATCCGGA,0.433
19,CAGCCGGC,0.331
20,GGCAAATA,0.2
21,CGGCTAGC,0.0611
22,GCACCGGA,0.353
23,CGTGCACC,-0.0161
24,CTTGGTGA,-0.102
25,AGGACATA,-0.187

row,Sequence,PBM E-score
1,GTTCCCGA,0.257
2,CTGGAGGC,-0.096
3,GAAACGTC,-0.0511
4,ATCGGCGC,0.343
5,ATCGGGCG,0.36
6,GGCCCGTA,0.281
7,AGACCGAA,0.281
8,GTCCGGTA,0.419
9,GAAATCGC,0.196
10,ATTCGTAC,0.00708
11,AGCGGCCG,0.325
12,CCGGGGGA,0.343
13,ACGTCCGC,0.357
14,CATGGACA,-0.324
15,GCAAGAGC,-0.151
16,CGAAAGAG,0.0191
17,ATATCGCG,0.314
18,ATCGGAAC,0.318
19,CTCCGGGA,0.392
20,CACCAATC,-0.0582
21,AGTCCGAC,0.36
22,TACCGACA,0.209
23,AATCCCGT,0.372
24,TCTCAGCA,-0.326
25,CATTCGGA,0.321

row,Sequence,PBM E-score
1,CTTCGGGC,0.208
2,CGGGCCTC,0.192
3,ACCTCCGA,0.391
4,CCGATACG,0.42
5,ACCCCCGT,0.126
6,CGGAGTAC,0.254
7,CGGAATTC,0.319
8,AGTTTCCC,-0.0919
9,ACCTAGGC,-0.18
10,TAGCTTGA,-0.226
11,AGTCCGCC,0.292
12,ATTACCGG,0.434
13,ACAGTGGA,-0.0195
14,GAGGGGTA,0.0493
15,CCAGACGA,-0.0873
16,CCTCGGAG,0.394
17,CGGCAATA,0.408
18,CAAGAGAC,-0.289
19,CTCACCGA,0.157
20,CTGATATC,0.26
21,AGTAGTGA,-0.1
22,TCTTGTCA,-0.139
23,CGACCGAA,0.378
24,CGATATCC,0.375
25,GGCCGGGA,0.336

row,Sequence,PBM E-score
1,AACGGGTG,0.29
2,AGTCCGGA,0.452
3,GATCGGAC,0.413
4,CGGGGCCC,0.258
5,GAGTGTGA,-0.176
6,CCATAGGA,-0.258
7,TAGTTTCA,-0.024
8,CATATCGC,0.179
9,AATTCCGA,0.43
10,AGTTCGGA,0.366
11,CATCCGAA,0.368
12,ATGTGCCA,-0.302
13,AGCGCAGG,0.00092
14,ACGGTAAG,0.067
15,AGTCCGAG,0.428
16,GTCGACAC,-0.156
17,ACACCGGA,0.395
18,CTCTCGAA,-0.332
19,AATCCGAA,0.366
20,CGACACGA,0.0811
21,CACCGATC,0.22
22,CGCCGATC,0.326
23,CCGATCGG,0.402
24,ACTATGCA,-0.16
25,CCCGGAAG,0.358

row,Sequence,PBM E-score
1,CGGAGTTA,0.494
2,TCGGCCCA,0.304
3,ACACCGGT,0.359
4,ATGAAGAA,-0.136
5,GTCCGGAC,0.454
6,CCATCGGC,0.174
7,ATCAAGCG,0.0373
8,CCGGCCCG,0.434
9,GACGGTAC,0.142
10,GAGCTGCA,-0.00591
11,CGGACAAA,0.405
12,AGGGATGA,-0.133
13,AAACTCCA,-0.0578
14,CCGACGAG,0.259
15,CGTCCGAC,0.302
16,TACGCCGA,0.301
17,AAAGCGGG,-0.0186
18,ATCGGACG,0.422
19,CTGCTGGA,-0.231
20,GACTCGGA,0.405
21,ACATCCGC,0.347
22,AGCAGGAT,-0.0378
23,TCTTTTCA,-0.162
24,AGGTGCTC,-0.269
25,ACCCCGGA,0.37

row,Sequence,PBM E-score
1,AATAGCAT,-0.0964
2,AACCCGAC,0.32
3,CAAAGAGC,-0.176
4,AGAATCAT,-0.259
5,CGACTGTA,-0.166
6,ATGGCCGG,0.315
7,CCCCGGGC,0.36
8,GTCTTACA,-0.195
9,ATCGGAAG,0.236
10,ATTTCGGC,0.326
11,GGTCCCCA,0.0281
12,ATCGGCAG,0.315
13,ACGTCGGA,0.256
14,ACCGGTAC,0.334
15,CCGTCCGA,0.399
16,GGGTCGTA,0.0749
17,CCGGTCCA,0.237
18,GCCACTAC,-0.042
19,ACTCCGTA,0.244
20,TAAAGCAA,-0.0198
21,GTACGGTA,0.0448
22,CGTCCGTC,0.234
23,CTGATTTC,-0.0451
24,ATCCGGAC,0.439
25,CCGACCGC,0.181

row,Sequence,PBM E-score
1,GCTCGGCC,0.375
2,ATTCGGCG,0.278
3,ATCCCGGG,0.376
4,AAGCCGAA,0.334
5,CAGCGGAG,0.245
6,ACCCCCAG,-0.25
7,AACCCCGC,0.371
8,ATTTCCGG,0.459
9,TAGAGCAA,-0.296
10,TGGCAGAA,-0.0128
11,GTCGGAGA,0.355
12,AGACCGAT,0.35
13,AATCTCCC,0.00843
14,ATAACGGC,0.355
15,GCGTCACC,-0.0889
16,ATTGTCCC,0.0458
17,CTCCAGAG,-0.0749
18,ATCTGGCG,0.0049
19,CTAACGTC,0.00466
20,AATTTACC,0.0607
21,AGCGTAGA,-0.0389
22,AATCCGTC,0.232
23,CGAAATAA,0.182
24,GGATACAC,0.132
25,GCTAGGGA,-0.228

row,Sequence,PBM E-score
1,ATTCCGCC,0.295
2,CTATGAGA,-0.248
3,CCCTCGTA,-0.0221
4,ACGGAAAC,0.287
5,GCGCCCGA,0.353
6,CAGTTTCA,-0.241
7,CCGGTTCA,0.267
8,CCGGGCCA,0.348
9,AGTCCGCG,0.297
10,CACCCCAC,-0.026
11,TAACCGGA,0.417
12,AATCCATG,-0.036
13,CCCCGAGA,0.319
14,TCGGCCGA,0.48
15,ATTTCCGA,0.432
16,AGCACGAC,-0.133
17,CAAGCCGG,0.292
18,ACCCCGAC,0.308
19,CCGATAGA,0.405
20,CGGGCTTC,0.307
21,ACGGCCAA,0.166
22,GGTCTGCA,0.0455
23,ACGGACTA,0.237
24,AGGTGAAG,-0.184
25,AATCGCGC,0.135

row,Sequence,PBM E-score
1,CGGCGCTC,0.23
2,CTCCGGCC,0.358
3,ACCGTAAA,0.0865
4,TGCCGACA,0.223
5,CGGCGGTC,0.244
6,AATCGGAA,0.364
7,ATTTTGAC,-0.0308
8,ATTCGGGC,0.308
9,ACACCTTC,0.105
10,GACGGGGC,0.0768
11,ATGCCCCG,0.282
12,TTCGGAAA,0.389
13,GGACCCTA,-0.0296
14,CCATTCAA,-0.16
15,CGGCGGAG,0.387
16,GATTCGGA,0.299
17,ATGTCCGG,0.468
18,AGTCCGAT,0.432
19,ATCCTCTC,-0.186
20,CCACCGGC,0.233
21,CCGGGTTC,0.296
22,CCCGTTAA,0.297
23,AATTGCAG,-0.0487
24,ACCTCGCT,0.0563
25,CCGCCGAG,0.352

row,Sequence,PBM E-score
1,GCCGGCAA,0.373
2,ACAAGGGC,-0.112
3,CCGTCCGC,0.231
4,GCCCCATA,-0.00491
5,AGAGAACG,-0.258
6,AAGTGACA,-0.105
7,CGCGGGCA,0.256
8,GCAGCTTA,-0.171
9,CACCATCG,-0.192
10,CACGCCAA,-0.148
11,CGGAGGAG,0.284
12,AACTGTCA,-0.212
13,AGCCCGAG,0.208
14,AGTCGGTA,0.0714
15,AATCTCGT,0.0299
16,CGGTTTCA,0.263
17,AGAGCTGC,-0.128
18,CGCATGGC,0.184
19,CATCGCCG,0.293
